Inconclusive results are not listed. The source made the active and inactive calls. Calls follow the shape of the dose curve; as a rule, active = well fitted cell-killing curve with a large enough effect; inconclusive = small, poorly fitted or top-dose-only effect, or effect the other way; inactive = flat fitted curve, though single readings scatter.
Experiments:
Experiment in all cases: Primary qHTS to identify gynecologic anti-cancer compounds using libraries of approved drugs and bioactive compounds (AID 1345084); also: nearly all actives have a fitted effect of over 55% in size
CAOV3 = conditions: Gynecologic cancer cell panel viability, ATPlite luminescence, 48 h; series mostly up to 57.5 µM
Method in brief: (§1)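 Cytotoxicity screen measuring ATP content by luciferase luminescence. Each compound is applied at five concentrations for 48 h at 37 C with 5% CO2.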

CASKI = conditions: Gynecologic cancer cell panel viability, ATPlite luminescence, 48 h; series mostly up to 57.5 µM
Method in brief: as §1

Es-2 = conditions: Gynecologic cancer cell panel viability, ATPlite luminescence, 48 h; series mostly up to 57.5 µM
Method in brief: as §1

HeLa = conditions: Gynecologic cancer cell panel viability, ATPlite luminescence, 48 h; series mostly up to 57.5 µM
Method in brief: as §1

Hek293T = conditions: Gynecologic cancer cell panel viability, ATPlite luminescence, 48 h, control line for the selectivity index; series mostly up to 57.5 µM
Method in brief: as §1

JEG-3 = conditions: Gynecologic cancer cell panel viability, ATPlite luminescence, 48 h; series mostly up to 57.5 µM
Method in brief: as §1

OV90 = conditions: Gynecologic cancer cell panel viability, ATPlite luminescence, 48 h; series mostly up to 57.5 µM
Method in brief: as §1

PA-1 = conditions: Gynecologic cancer cell panel viability, ATPlite luminescence, 48 h; series mostly up to 57.5 µM
Method in brief: as §1

SKOV3 = conditions: Gynecologic cancer cell panel viability, ATPlite luminescence, 48 h; series mostly up to 57.5 µM
Method in brief: as §1

Tov-21-G = conditions: Gynecologic cancer cell panel viability, ATPlite luminescence, 48 h; series mostly up to 57.5 µM
Method in brief: as §1

Tov112D = conditions: Gynecologic cancer cell panel viability, ATPlite luminescence, 48 h; series mostly up to 57.5 µM
Method in brief: as §1

Measured: Potency

OC[C@H]1O[C@@H](Oc2ccc(O)c3cccc(O)c23)[C@H](O)[C@@H](O)[C@@H]1O
inactive: all assays above

C=C1CC23CC1(O)CCC2C1=CC2OC(=O)C(C)(C2O)C1C3C(=O)O (centres undefined)
inactive: all assays above

CCOC(=O)[C@H](CCc1ccccc1)CC1(C(=O)N[C@H]2CCc3ccccc3N(CC(=O)O)C2=O)CCCC1
inactive: all assays above

CC1CC(O)CC(C)(C)C1(O)CCO (centres undefined)
inactive: all assays above

COc1cc(/C=C/C(=O)OC2[C@H](O)CC(O)(C(=O)O)C[C@H]2O)ccc1O (some centres undefined)
inactive: all assays above

CC[C@H]1OC(=O)[C@H](C)[C@@H](OC2C[C@@](C)(OC)[C@@H](O)[C@H](C)O2)[C@H](C)[C@@H](OC2O[C@H](C)C[C@H](NC)[C@H]2O)[C@](C)(O)C[C@@H](C)CN(C)[C@H](C)[C@@H](O)[C@]1(C)O (some centres undefined)
inactive: all assays above

CN1C(=O)c2ccccc2-n2c(nc3ccccc3c2=O)[C@@]12O[C@H]2c1ccccc1
inactive: all assays above

CC(C)C1=CCC(C)(O)C(OC2OC(CO)C(O)C(O)C2O)C1 (centres undefined)
inactive: all assays above

CC(=C/C(=O)O)/C=C/[C@]1(O)[C@@]2(C)CO[C@]1(C)C[C@H](O[C@@H]1O[C@H](CO)[C@@H](O)[C@H](O)[C@H]1O)C2
inactive: all assays above

OCc1ccccc1O[C@@H]1O[C@H](CO)[C@@H](O)[C@H](O)[C@H]1O
inactive: all assays above

CC(C)(O)CNc1nc(Nc2ccnc(C(F)(F)F)c2)nc(-c2cccc(C(F)(F)F)n2)n1
inactive: all assays above

COc1cc(C(=O)OC[C@H]2O[C@H](O[C@@]3(CO)O[C@@H](CO)[C@H](O)[C@H]3O)[C@H](O)[C@@H](O)[C@@H]2O)ccc1O
inactive: all assays above

C[C@]1(O)CC[C@@H]2C(C(=O)O)=CO[C@@H](O[C@@H]3O[C@H](COC(=O)c4ccc(O)cc4)[C@@H](O)[C@H](O)[C@H]3O)[C@@H]21
inactive: all assays above

O=c1c2cccnc2n(-c2cccc([N+](=O)[O-])c2)c(=O)n1Cc1ccncc1
inactive: all assays above
